Hits are enriched below; roughly 5.7% of the tested compounds scored in any of these assays.
AHR activator: activators of human aryl hydrocarbon receptor | AID 2796 | AHR-responsive luciferase reporter cells, luminescence | 2.5% of 320,000 active | P35869 | activation, % at 5 µM; in the data active = activation above about 47%;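 also: 0% = vehicle wells and 100% = reference agonist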
Target sequence (P35869 whole entry, looked up): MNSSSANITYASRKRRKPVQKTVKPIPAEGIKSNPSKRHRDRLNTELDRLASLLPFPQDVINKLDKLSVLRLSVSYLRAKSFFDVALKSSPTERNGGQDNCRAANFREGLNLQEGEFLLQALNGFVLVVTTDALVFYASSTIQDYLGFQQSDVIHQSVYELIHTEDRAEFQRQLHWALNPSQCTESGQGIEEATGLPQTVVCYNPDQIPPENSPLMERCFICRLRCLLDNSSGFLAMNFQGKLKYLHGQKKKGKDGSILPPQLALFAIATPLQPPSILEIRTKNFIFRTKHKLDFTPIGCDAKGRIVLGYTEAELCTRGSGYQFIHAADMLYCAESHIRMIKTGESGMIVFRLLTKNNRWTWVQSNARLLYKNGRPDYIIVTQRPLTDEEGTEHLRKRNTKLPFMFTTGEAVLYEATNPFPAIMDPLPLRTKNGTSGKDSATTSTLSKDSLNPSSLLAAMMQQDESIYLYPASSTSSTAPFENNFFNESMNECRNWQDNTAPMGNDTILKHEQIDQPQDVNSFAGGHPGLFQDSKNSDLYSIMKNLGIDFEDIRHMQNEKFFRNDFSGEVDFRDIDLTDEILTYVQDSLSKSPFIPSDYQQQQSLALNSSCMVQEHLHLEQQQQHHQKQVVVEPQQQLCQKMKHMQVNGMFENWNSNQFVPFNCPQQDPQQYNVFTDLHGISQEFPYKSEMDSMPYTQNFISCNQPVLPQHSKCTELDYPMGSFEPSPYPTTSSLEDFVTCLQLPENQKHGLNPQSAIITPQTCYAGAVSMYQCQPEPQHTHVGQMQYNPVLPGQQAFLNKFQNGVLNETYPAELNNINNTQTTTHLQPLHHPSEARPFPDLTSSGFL
ssDAF12 agonist: S. stercoralis DAF-12 activation, primary screen | HEK293 ssDAF-12/GRIP1 lit1-tk-luc reporter, luminescence; % of 3 µM dafachronic acid response | activation, % at 6.8 µM | 1% of 370,000 active;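 active = activation above the mean over all tested compounds plus 3 SD, cut at about 0.9% in these data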;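 also: 0% = DMSO-only wells and 100% = 3 µM delta7-dafachronic acid wells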
DAX1 inh-1: DAX1 (NR0B1) inhibition, primary screen | AID 652010 | 1.1% of 370,000 active | inhibition, % at 6.8 µM | HEK293T StAR-luciferase reporter, SF-1/DAX-1 repression relief;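 active = inhibition above the mean over all tested compounds plus 3 SD, cut at about 3.6% in these data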;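 also: 0% = DAX-1 cells with DMSO and 100% = cells lacking DAX-1 with DMSO; higher inhibition means more luminescence from relief of DAX-1 repression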
hcDAF12 agonist: activators of H. contortus DAF-12 nuclear receptor | HEK293 hcDAF-12 lit1-tk-luc reporter, luminescence; 0% DMSO, 100% Δ7-dafachronic acid | activation, % at 6.8 µM | 1.4% of 370,000 active | AID 652067;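 active = activation above the mean of all tested compounds plus 3 SD, cut at about 5.5% in these data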;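 also: 100% = response to 3 µM Δ7-dafachronic acid high control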
hgDAF12 agonist: hgDAF-12 agonism, primary luciferase screen | activation, % at 6.8 µM | 1.8% of 370,000 active | HEK293 GAL4-hgDAF12 UAS-luciferase reporter, agonist luminescence; normalized to butyrate control;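 active = activation above a cutoff set at the mean of all screened compounds plus 3 SD, cut at about 10% in these data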;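 also: 0% = DMSO wells and 100% = sodium butyrate wells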
DAX1 inh-2: NR0B1 (DAX1) inhibition; HEK293 Gal4-DAX1 luciferase reporter, luminescence; inhibition, % at 6.75 µM; 0.99% of 340,000 active;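 active = inhibition above the mean over all tested compounds plus 3 SD, cut at about 4.2% in these data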;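 also: 0% = DAX1-transfected cells with DMSO and 100% = empty-vector control cells with DMSO; inhibition shows as a rise in luminescence from relieved DAX1 repression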
Starred values were filed as active, the others as inactive; x = no result shown.

SMILES	AHR activator	ssDAF12 agonist	DAX1 inh-1	hcDAF12 agonist	hgDAF12 agonist	DAX1 inh-2
Cc1cccnc1NC(=O)c1ccc(S(=O)(=O)N2CCCCC2)cc1	0	-1	2	0	2	2
CSc1ncc(Cl)c(C(=O)Nc2cccc(C)c2)n1	62*	-1	-1	2	-1	-1
Cc1[nH]n(-c2ccccc2)c(=O)c1N=Nc1ccccc1	24	1	1	6.0*	8	1
O=C(NC(=S)NCc1cccnc1)c1cc2ccccc2o1	14	-1	-1	0	4	0
O=C(Nc1cccc(F)c1)C1CCCN(c2cnccn2)C1 (centres undefined)	52*	-1	0	0	-1	0
Cc1cc(C)cc(NC(=O)c2ccccc2CC[N+](=O)[O-])c1	21	-1	0	-1	-1	-1
COc1ccc(Cl)cc1NC(=O)c1[nH]c(C)c(C(C)=O)c1C	68*	0	0	3	2	0
COc1ccccc1N(C)S(=O)(=O)c1ccc(C(=O)Nc2cc(OC)c(OC)c(OC)c2)cc1	x	-2	-4	-3	-4	-1
CN1CCN(C(=O)c2cc(=O)c3cc(Cl)cc(Cl)c3o2)CC1	0	2.0*	0	1	1	0
COc1ccc2cc(/C=N/NC(=O)CN(c3ccccc3C)S(=O)(=O)c3ccccc3)c(Cl)nc2c1	1	-1	1	3	-1	-1
O=C(NNc1nc(-c2ccccc2)cs1)c1ccco1	72*	0	0	1	-2	0
O=C(NC(=S)Nc1cccc([N+](=O)[O-])c1)c1ccccc1	2	-1	1	1	1	x
Cc1ccc(-c2nc3ccccc3c(=O)n2NC(=O)c2cccs2)cc1	52*	0	1	3	0	2
CCn1c(/C=C/c2ccccc2)nc2ccccc2c1=O	79*	-1	0	-1	0	1
CSc1ccccc1NC(=O)C(=O)c1c[nH]c2ccccc12	48*	0	2	5	10	0
O=C(N/N=C\c1cccc(Cl)c1)c1ccc(Cn2cc(Br)c([N+](=O)[O-])n2)o1	28	-2	-1	0	-1	-1
Cc1ccc(C(=O)Nc2ccc(Nc3ccccc3)cc2)c(Cl)c1	-9	2.0*	0	-2	1	-1
Fc1ccc(Nc2ncnc3sc4c(c23)CCC4)cc1F	49*	-1	0	-1	-1	1
Cc1nc(NCCCn2ccnc2)c2ccccc2n1	57*	-1	0	-2	-1	0
CC(=O)Oc1c2occc2cc2ccc(=O)oc12	4	-1	0	-2	0	1
COCCn1c(SCC(=O)N2CC(=O)Nc3ccccc32)nc2ccccc2c1=O	4	-1	0	0	1	-1
Cc1cccc(OCc2nc(-c3nonc3N)no2)c1C	-1	-1	2	2	11*	1
O=C(NCc1ccccc1)c1noc2c1CCCC2	0	-1	0	0	8	1
Nc1nc(-c2ccc([N+](=O)[O-])cc2)cc(=O)[nH]1	x	-1	1	0	2	0
CC(C)(C)c1ccc(S(=O)(=O)N2CC(C(=O)O)Oc3ccc(Cl)cc32)cc1 (centres undefined)	3	-1	0	2	1	1
SMILES	AHR activator	ssDAF12 agonist	DAX1 inh-1	hcDAF12 agonist	hgDAF12 agonist	DAX1 inh-2
OCCNc1nc(SCc2ccccc2)nc2sc3c(c12)CCC3	x	-1	0	-2	-2	-2
Cc1ccc(C(C)(C)C)c(OCCCn2ccnc2)c1	48*	-1	0	-2	-1	1
CCOc1ccc(NC(=O)Cc2cccc3ccccc23)c([N+](=O)[O-])c1	0	6.7*	-1	-1	-3	-1
CC(O)/C=C/c1ccc2ccccc2n1 (centres undefined)	9	-1	0	3	4	-1
O=c1c2ccccc2oc2cc(-c3ccc4[nH]ccc4c3)ccc12	-2	0	0	3	11*	-2
CC(=O)c1c(C)[nH]c(C(=O)OCc2nnc(-c3ccc([N+](=O)[O-])cc3)o2)c1C	0	-1	-2	0	5	-1

High-throughput results as filed in PubChem BioAssay.
